The test system of test [1] is MKL-1. The test is described as follows: qHTS assay to identify novel small-molecules to repurpose for Merkel cell carcinoma treatment (AID 1296009). Note: nearly all actives have a fitted effect of over 60% in size. The following applies: MCC and control cell lines, CellTiter-Glo viability, 72 h; series mostly up to 46 µM. Put shortly: (§1)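 qHTS format: cells treated with library compounds in DMSO across 8 (NPC) or 11 (MIPE) concentrations. Readout after 72 hr at 37 degree celsius was CellTiter-Glo luminescence.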
On the technique in general: In qHTS, concentration-response curves come from the screen itself.

In test [2] the test system is MKL-2. The test is described as above. The following applies: MCC and control cell lines, CellTiter-Glo viability, 72 h; series mostly up to 46 µM. An outline of the steps: as §1
On the technique in general: Cellular ATP, detected with luciferase, serves as a proxy for viable cell number.

Test [3] relates to NIH3T3. The description is as above. The following applies: MCC and control cell lines, CellTiter-Glo viability, 72 h; at 44.8 µM (top of the series) unless noted. An outline of the steps: as §1
In test [4] the test system is UISO. The test is described as above. Particulars: MCC and control cell lines, CellTiter-Glo viability, 72 h; series mostly up to 46 µM. Put shortly: as §1
Test [5] relates to WaGa. The test is described as above. Particulars: MCC and control cell lines, CellTiter-Glo viability, 72 h; series mostly up to 46 µM. Put shortly: as §1
Test [6] relates to C33A. The test is described as follows: Primary qHTS to identify gynecologic anti-cancer compounds using libraries of approved drugs and bioactive compounds (AID 1345084). Note: nearly all actives have a fitted effect of over 55% in size. The following applies: Gynecologic cancer cell panel viability, ATPlite luminescence, 48 h; series mostly up to 57.5 µM. Put shortly: (§2)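 Cytotoxicity screen measuring ATP content by luciferase luminescence. Each compound is applied at five concentrations for 48 h at 37 C with 5% CO2.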

For test [7], the system named is CAOV3. The test is described as above. The following applies: Gynecologic cancer cell panel viability, ATPlite luminescence, 48 h; series mostly up to 57.5 µM. An outline of the steps: as §2
The test system of test [8] is CASKI. The test is described as above. Particulars: Gynecologic cancer cell panel viability, ATPlite luminescence, 48 h; series mostly up to 57.5 µM. An outline of the steps: as §2
Test [9] deals with Es-2. The description is as above. Particulars: Gynecologic cancer cell panel viability, ATPlite luminescence, 48 h; series mostly up to 57.5 µM. Put shortly: as §2
Test [10] has as its system HeLa. Described as above. The following applies: Gynecologic cancer cell panel viability, ATPlite luminescence, 48 h; series mostly up to 57.5 µM. An outline of the steps: as §2
Test [11] concerns Hek293T. The description is as above. The following applies: Gynecologic cancer cell panel viability, ATPlite luminescence, 48 h, control line for the selectivity index; series mostly up to 57.5 µM. An outline of the steps: as §2
For test [12], the system named is JEG-3. Described as above. The following applies: Gynecologic cancer cell panel viability, ATPlite luminescence, 48 h; series mostly up to 57.5 µM. An outline of the steps:
as §2

Test [13] relates to OV90. The description is as above. The following applies: Gynecologic cancer cell panel viability, ATPlite luminescence, 48 h; series mostly up to 57.5 µM. An outline of the steps: as §2
The subject of test [14] is PA-1. The description is as above. The following applies: Gynecologic cancer cell panel viability, ATPlite luminescence, 48 h; series mostly up to 57.5 µM. An outline of the steps: as §2
Test [15] deals with Tov-21-G. Described as above. The following applies: Gynecologic cancer cell panel viability, ATPlite luminescence, 48 h; series mostly up to 57.5 µM. An outline of the steps: as §2
For test [16], the system named is Tov112D. The test is described as above. The following applies: Gynecologic cancer cell panel viability, ATPlite luminescence, 48 h; series mostly up to 57.5 µM. Put shortly: as §2
Test [17] is described as follows: Drug repurposing screens with cells derived from glioblastoma tumor samples (AID 1345199). Note: nearly all actives have a fitted effect of over 40% in size. Note: potency is the fitted concentration of half-maximal effect. Particulars: GBM patient neurospheres viability, ATP luminescence, 48 h. Put shortly:
(§3)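 Four patient lines of CD133+ GBM neurospheres were screened at several concentrations; hits were retested in those lines plus three slower-growing GBM lines, using 48-hour treatment and ATP-based viability.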

Test [18] relates to astro. Described as above. Particulars: viability, ATP luminescence, 48 h; series mostly up to 45.9 µM. An outline of the steps: as §3
In test [19] the test system is MCC-26. The test is described as follows: qHTS assay to identify novel small-molecules to repurpose for Merkel cell carcinoma treatment (AID 1296009). Note: nearly all actives have a fitted effect of over 60% in size. Particulars: MCC and control cell lines, CellTiter-Glo viability, 72 h; series mostly up to 46 µM. An outline of the steps: as §1
In test [20] the test system is SKOV3. The test is described as follows: Primary qHTS to identify gynecologic anti-cancer compounds using libraries of approved drugs and bioactive compounds (AID 1345084). Note: nearly all actives have a fitted effect of over 55% in size. Particulars: Gynecologic cancer cell panel viability, ATPlite luminescence, 48 h; series mostly up to 57.5 µM. Put shortly:
as §2

[21] abbreviates: at 45.9 µM (top of the series), tumour line B.
[22] abbreviates: at 45.9 µM (top of the series), tumour line D.
Setting [23] is: at 46 µM (top of the series), tumour line A.
[24] abbreviates: at 46.1 µM (top of the series), tumour line C.

For 8 compounds, Potency, outcome and activity, negative = cell killing results are on record in PubChem BioAssay (NCATS).

Several values for one entry are separate records, joined by “and”; a condition that tells them apart may be missing. Identical values can stand only once. Records with an inconclusive call do not appear. Values without a mark were called inactive. Activity calls are given as the source filed them. Calls come from the whole dose curve; as a rule, active = well fitted curve in the direction sought with a large enough effect; inconclusive = small, poorly fitted or top-dose-only effect, or another doubt; inactive = no such curve, though single readings can be large; an effect the other way counts as inactive or inconclusive.
% is set by controls: 0 for no effect and ±100 for the full control effect.

`[O-][n+]1cccc(CO)c1`: the Potency result in test [1], in [2], in [4], in test [5], in test [6] and in test [7] was “inactive” in each case. Further, the Potency result in [8], in test [9], in [10], in test [11], in test [12] and in test [13] was “inactive” each time. Also, the Potency entry in test [14], in [15], in test [16] and in [18] was “inactive” each time. In addition, the result in [3] was inactive. Further, the activity, negative = cell killing was -6.72% in test [17] (setting [21]), -10.2% in test [17] (setting [22]), -20.8% in [17] (setting [23]) and -13.8% in [17] (setting [24]).
`CC1=C(/C=C/C(C)=C/C=C/C(C)=C/C(=O)O)C(C)(C)CCC1`: the Potency entry in test [19], in [4], in [6], in test [7], in test [8] and in test [9] was “inactive” each time. Further, the Potency entry in test [10], in [11], in test [12], in [13], in test [14] and in [20] was “inactive” throughout. For the same compound, the Potency result in test [15] and in [16] was “inactive” in each case.
For the compound `CC(COc1ccccc1)NC(C)C(O)c1ccc(O)cc1` (stereo not given), the Potency result in test [1], in test [2], in test [4], in test [5], in test [6] and in [7] was “inactive” each time. The Potency entry in test [8], in test [9], in test [10], in [11], in [12] and in test [13] was “inactive” throughout. In addition, the Potency result in [14], in [20], in [15], in test [16] and in [18] was “inactive” throughout. Moreover, the result in [3] was inactive. The activity, negative = cell killing in test [17] (at 20 µM (top of the series), tumour line C) is -3.58%; in test [17] (at 21.2 µM (top of the series), tumour line B) it was -2.68%; in [17] (at 21.2 µM (top of the series), tumour line D), -14.2%.
Regarding `CSc1ccc2c(c1)C(N1CCN(C)CC1)Cc1ccccc1S2` (stereo not given), the Potency result in test [19], in test [6], in test [8], in [9], in [10] and in [11] was “inactive” each time. In addition, the Potency entry in test [12], in test [14], in [15] and in test [16] was “inactive” in each case. In test [18], the Potency was 20 µM (active).
As to `Cn1c(=O)c2c(ncn2CC2OCCO2)n(C)c1=O`, the Potency result in test [1], in test [2], in test [4], in [5], in [6] and in [7] was “inactive” in each case. The Potency result in test [8], in [9], in test [10], in [11], in test [12] and in [13] was “inactive” throughout. Further, the Potency result in [14], in test [20], in test [15], in [16] and in test [18] was “inactive” throughout. Also, in test [3], the outcome was inactive. Also, the activity, negative = cell killing in [17] (setting [21]) was -0.596%; in test [17] (setting [22]), -3.46%; in test [17] (setting [23]), -20.3%; in [17] (setting [24]), -4.14%.
On to `CCN(CC)CCSC(=O)C(c1ccccc1)c1ccccc1`, for which the Potency result in test [19], in test [1], in test [4], in test [6], in test [7] and in test [8] was “inactive” throughout. Moreover, the Potency result in test [9], in test [10], in test [11], in test [12], in test [13] and in test [14] was “inactive” in each case. In addition, the Potency entry in [20], in test [15], in test [16] and in test [18] was “inactive” in each case. Moreover, the activity, negative = cell killing in test [17] (setting [21]) is -17.9% and -28.9%.
As for `Nc1nc2c(ncn2CCC(CO)CO)c(=O)[nH]1`, the Potency entry in test [1], in [2], in test [4], in test [5], in test [6] and in test [7] was “inactive” each time. Moreover, the Potency entry in [8], in [9], in test [10], in test [11], in test [12] and in test [13] was “inactive” in each case. For the same compound, the Potency result in test [14], in [20], in test [15], in test [16] and in [18] was “inactive” throughout. Further, the compound was classed as inactive in test [3]. The activity, negative = cell killing is -8.7% in test [17] (setting [21]), 3.63% in test [17] (setting [22]) and -21.6% in test [17] (setting [24]).
As to `CC(CN1c2ccccc2Sc2ccccc21)N(C)C` (stereo not given), the Potency result in [19], in [1], in test [2], in test [6], in test [8] and in test [9] was “inactive” each time. The Potency entry in [10], in test [11], in test [12], in [14], in test [20] and in test [15] was “inactive” in each case. In test [16], the Potency entry is “inactive”. Also, the activity, negative = cell killing in test [17] (setting [24]) was -1.52%. The Potency in test [17] (tumour line A) was 14.1 µM (active); in test [17] (tumour line B), 20 µM (active); in test [17] (tumour line D) it was 22.4 µM (active); in [18], 20 µM (active).
